Each structure is given as a SMILES string. Screen size: about 330,000 compounds; about 1,700 (0.52%) were called active. This excerpt belongs to a sample that is enriched for actives. A number with no mark means an inactive call.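 Rule for the calls: active = GFP response versus DMSO above a set limit, roughly screen mean plus 3 SD (cut at about 180% in these data); inconclusive = fewer than 70 cells counted for a yeast strain; inactive = the rest.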

A short description of this assay: modulators of MEP2-GFP levels in yeast, primary screen, S. cerevisiae, multiplex flow cytometry, MLPCN library (AID 2016).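 Note: median GFP fluorescence of the barcode-gated MEP2-GFP cells per well.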 As to conditions: S. cerevisiae MEP2-GFP strain, 3 h, at 10 µM, active compounds read high, 100% = DMSO control level.
For the molecule `Cc1cc2cc3c(cc2nc1SCC(=O)Nc1c(C)cccc1C)CCC3`, the GFP response vs DMSO is 94.7%.

Consider `CC1CCN(S(=O)(=O)c2nnc(NC(=O)COc3ccccc3F)s2)CC1`, for which the GFP response vs DMSO was 98.5%.

Regarding `O=C(CCC(=O)N1CCN(S(=O)(=O)c2ccccc2)CC1)NC1CCCc2ccccc21` (stereo unspecified), the GFP response vs DMSO was 108%.

For `COc1ccc(NC(=O)CN(C)C(=O)CC2CCCCC2)cc1`, the GFP response vs DMSO is 102%.

For the molecule `O=C(Cn1[nH]c(=O)c2ccccc2c1=O)Nc1cccc(-c2nnc3n2CCCCC3)c1`, the GFP response vs DMSO was 224% [may fluoresce violet] (active).

Take `O=C(c1cccc(Cl)c1)N1CCN(Cc2ccccc2)CC1`: the GFP response vs DMSO was 110%.

Turning to `O=C(Cn1ncc(N2CCCC2)c(Br)c1=O)c1ccc(Cl)cc1`, the GFP response vs DMSO is 98.2%.

Regarding `Cc1cccc(C)c1NC(=O)c1ccc(CN2CCc3ccccc3C2)cc1`, the GFP response vs DMSO is 101%.

For `O=C(CNC(=O)c1ccccc1)Oc1ccc([N+](=O)[O-])cc1`, the GFP response vs DMSO was 109%.

Regarding `O=[N+]([O-])c1ccc(N2CCN(S(=O)(=O)c3ccc4ccccc4c3)CC2)cc1NCc1ccco1`, the GFP response vs DMSO was 91.1%.

Consider `O=C(NCc1ccccc1Cl)C1CCN(S(=O)(=O)c2cccc3nonc23)CC1`, for which the GFP response vs DMSO was 287% [may fluoresce violet] (active).

On to `Cc1ccc(S(=O)(=O)N(Cc2cc3ccccc3[nH]c2=O)CC2CCCO2)cc1` (stereo unspecified), for which the GFP response vs DMSO was 195% [may fluoresce violet] (active).

Consider `Cn1c2ccccc2c2c(C(=O)N3CCN(c4ccc(F)cc4)CC3)cn(C3CCCC3)c(=O)c21`, for which the GFP response vs DMSO was 116%.

Take `O=C(NCCc1ccccc1)C(=O)NCC1OCCN1S(=O)(=O)c1cccs1` (stereo unspecified): the GFP response vs DMSO is 108%.

As for `CCN(CC(=O)NC(=O)NCc1ccccc1)Cc1nc2ccccc2c(=O)[nH]1`, the GFP response vs DMSO is 98.5%.

Turning to `COCCNc1nc2nonc2nc1N1CCCC1c1nccs1` (stereo unspecified), the GFP response vs DMSO was 90.4%.

As to `COc1ccccc1P(=O)(c1ccccc1)c1ccccc1NC(C)=O` (stereo unspecified), the GFP response vs DMSO was 83.1%.

For the molecule `CC(=O)OC(C(=O)NCCc1ccccc1)c1cccnc1` (stereo unspecified), the GFP response vs DMSO was 234% [may fluoresce violet] (active).

Turning to `O=S(=O)(Nc1ccccc1)c1ccc(NS(=O)(=O)c2cccs2)cc1`, the GFP response vs DMSO was 94.2%.

For `Cc1c(C(=O)OCC(=O)N2CCCC2=O)oc2ccccc12`, the GFP response vs DMSO was 108%.

In the case of `Cc1c(C#N)c(NC(=O)c2ccccc2)n(Cc2ccccc2)c1C`, the GFP response vs DMSO was 93.8%.

These data come from PubChem BioAssay AID2016 (NMMLSC, 2009).
